# According to PubChem BioAssay (NCI):
# Compounds without any hit were thinned out: in the full panel of roughly 83,000, 20% have a hit.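 Single-dose data. Exposure time 48 hours. Values below 10 considered active.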 Values without a mark were called inactive. Calls of active or inactive are those of the source.
# Key:
# Experiment in all cases: NCI-60 one-dose screen, 48 h (100 = growth as untreated, 0 = no growth, -100 = all killed)
# Conditions in all cases: 10 µM unless noted
# [1] = test system: DU-145 prostate
# [2] = test system: K-562 leukemia
# [3] = test system: MALME-3M melanoma
# [4] = test system: MDA-MB-231 breast
# [5] = test system: RXF 393 renal
# [6] = test system: SF-268 CNS
# [7] = test system: SF-295 CNS
# [8] = test system: SF-539 CNS
# [9] = test system: UACC-257 melanoma
# [10] = test system: M14 melanoma
# [11] = test system: HCT-15 colon
# [12] = test system: HT29 colon
# [13] = test system: SNB-75 CNS
# [14] = test system: SNB-19 CNS
# [15] = test system: U251 CNS
# [16] = test system: PC-3 prostate
# [17] = test system: SK-MEL-5 melanoma
# [18] = test system: UACC-62 melanoma
# [19] = test system: LOX IMVI melanoma
# [20] = test system: SK-MEL-28 melanoma
SMILES,growth [1],growth [2],growth [3],growth [4],growth [5],growth [6],growth [7],growth [8],growth [9],growth [10],growth [11],growth [12],growth [13],growth [14],growth [15],growth [16],growth [17],growth [18],growth [19],growth [20]
CC(=O)Nc1ccc(C=Nc2ccc3ccccc3c2)cc1,112%,105%,111%,109%,108%,105%,119%,107%,103%,97%,105%,105%,77.7%,92.9%,113%,96.5%,99.6%,97.2%,114%,108%
CCCCCn1c(C)cc(/C=C\c2ccc3cc(C)ccc3[n+]2C)c1C,-52.3% (active),9.64% (active),-67.5% (active),-46.8% (active),-60.8% (active),-61% (active),-90.9% (active),-85.8% (active),-99.1% (active),-71.2% (active),-12% (active),-61.8% (active),-94.4% (active),-89.8% (active),-93.9% (active),-47.9% (active),-95.7% (active),-89.8% (active),-72.4% (active),-87.1% (active)
O=S(=O)(NCc1ccccc1)c1ncnc2nc[nH]c12,111%,97.1%,117%,107%,114%,110%,104%,98.1%,92.7%,108%,108%,106%,91.4%,108%,86%,105%,99.7%,96.4%,99.1%,107%
Cc1ccc(S(=O)(=O)N/N=C2\CC3CCC2(C)C3(C)C)cc1 (stereo not given),105%,120%,103%,89%,89.4%,116%,94%,102%,87.8%,77.9%,99.7%,108%,81.8%,98.1%,96.1%,86.2%,101%,77.2%,92.3%,102%
C[C@H]1[C@H](C)CC[C@]2(C(=O)O)CC[C@]3(C)C(=CC[C@@H]4[C@@]5(C)C/C(=C/c6ccco6)C(=O)C(C)(C)[C@@H]5CC[C@]43C)[C@H]12,-73.1% [100 µM] (active),7.11% [100 µM] (active),-86% [100 µM] (active),-81.5% [100 µM] (active),-84% [100 µM] (active),-58.7% [100 µM] (active),-79.4% [100 µM] (active),-80.1% [100 µM] (active),-39.1% [100 µM] (active),-43.6% [100 µM] (active),-71.2% [100 µM] (active),-67.9% [100 µM] (active),-55.9% [100 µM] (active),-52.6% [100 µM] (active),-64.5% [100 µM] (active),-67.1% [100 µM] (active),-91.7% [100 µM] (active),-94.4% [100 µM] (active),-91.7% [100 µM] (active),-79.2% [100 µM] (active)
CC(C)=CCC[C@](C)(O)[C@H]1CC[C@]2(C)[C@@H]1CC[C@@H]1[C@@]3(C)CC/C(=N/O)C(C)(C)[C@@H]3CC[C@]12C,-15.4% [100 µM] (active),10.9% [100 µM],-69.7% [100 µM] (active),-34.2% [100 µM] (active),-32.5% [100 µM] (active),11.5% [100 µM],-66.5% [100 µM] (active),-53.9% [100 µM] (active),19.8% [100 µM],-13.6% [100 µM] (active),29.7% [100 µM],-43.5% [100 µM] (active),-38.8% [100 µM] (active),-28.8% [100 µM] (active),-81.5% [100 µM] (active),-52.1% [100 µM] (active),-45.3% [100 µM] (active),-59.2% [100 µM] (active),-9.59% [100 µM] (active),-36.1% [100 µM] (active)
